# Only some compounds are listed: those with a hit (about 18% of all), similar ones and a draw of the others.
# TGFb SMAD3 inh = qHTS for Inhibitors of TGF-b | HepG2 CAGA-GFP TGF-b/SMAD3 reporter, GFP fluorescence, 18 h; TGF-beta stimulated, 500 pg/mL final | Potency, µM (series often up to 46.1 µM), hits mostly inhibitors | 1.2% of 410,000 active | AID 588855, 2011; note: nearly all actives have a fitted effect of over 65% in size
#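 Per well, imaged GFP fluorescence of HEPG2 CAGA-GFP cells gives the signal; cells get compound, then TGF-beta (500 pg/mL final), 18 h at 37 degrees C; %Activity versus -TGF-beta and +DMSO controls.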
# DT40 TDP1 CPT = qHTS for Inhibitors of human tyrosyl-DNA phosphodiesterase 1 (TDP1): qHTS in cells in presence of CPT | chicken DT40 Tdp1-/-;hTDP1 cells + 20 nM CPT, ATP luminescence, 48 h | Potency, µM (doses to about 46.2 µM), usual class: inhibitors | AID 686979, 2013 | 12% of 420,000 active; note: nearly all actives have a fitted effect of over 55% in size
#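 Chicken DT40 Tdp1-/- cells stably complemented with human TDP1 were seeded at 400 cells/well in medium containing 20 nM camptothecin, exposed to pin-transferred compounds, and grown at 37 °C for at least 48 hr. Viability was read as ATP luminescence.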
# HepG2 tox = qHTS for Inhibitors of TGF-b: Cytotox Counterscreen | HepG2 CAGA-GFP viability, ATP luminescence, 18 h | Potency, µM (highest dose often 46.1 µM), most hits filed as cytotoxic | 0.76% of 410,000 active
#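 CellTiter-Glo luminescence gave cytotoxicity after 18 hours at 37 degrees C. The cells were HepG2 CAGA-GFP in 1% FBS DMEM, stimulated with 500 pg/mL TGF-beta after compound addition. %Activity was normalised to no-cell wells (complete cell-killing) and DMSO (no toxicity), and curves were fitted and classified.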
# IL1B secr inh = qHTS for Inhibitors of Inflammasome Signaling: IL-1-beta AlphaLISA Primary Screen; THP-1 LPS/ATP IL-1B secretion, AlphaLISA, 16 h; active compounds read low; activity change, % at 57.5 µM; 4.7% of 360,000 active; AID 743279, 2014; in the data active = activity change below about -50%; inconclusive = mostly about -30% to -49%
#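 Secreted IL-1B measured by AlphaLISA bead assay after 16 h compound exposure of THP-1 cells; compounds (final up to 57.5 uM) added 1 h before LPS (250 ng/mL) and ATP (1.25 mM) stimulation; lower signal means less secretion.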
# DT40 TDP1 no CPT = qHTS for Inhibitors of human tyrosyl-DNA phosphodiesterase 1 (TDP1): qHTS in cells in absence of CPT; DT40 Tdp1-/- hTDP1 cells, no CPT, ATP luminescence, 48 h; Potency, µM (series often up to 46.2 µM), usual class: inhibitors; 15% of 420,000 active; AID 686978, 2013; note: nearly all actives have a fitted effect of over 55% in size
#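 Camptothecin absent (DMSO only). Human TDP1-complemented DT40 knockout cells, 400 cells/well, 37 °C for minimum 48 hr; ATP measured via CellTiter-Glo, 30 min dark incubation, luminescence.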
# TDP1 block = qHTS Assay for Inhibitors of Tyrosyl-DNA Phosphodiesterase (TDP1) | Potency, µM (top dose mostly 130 µM), actives largely listed as inhibitors | recombinant TDP1, AlphaScreen DNA substrate cleavage | AID 485290, 2010 | 0.28% of 350,000 active; note: nearly all actives have a fitted effect of over 40% in size
# Target sequence (Q9NUW8 whole entry, looked up): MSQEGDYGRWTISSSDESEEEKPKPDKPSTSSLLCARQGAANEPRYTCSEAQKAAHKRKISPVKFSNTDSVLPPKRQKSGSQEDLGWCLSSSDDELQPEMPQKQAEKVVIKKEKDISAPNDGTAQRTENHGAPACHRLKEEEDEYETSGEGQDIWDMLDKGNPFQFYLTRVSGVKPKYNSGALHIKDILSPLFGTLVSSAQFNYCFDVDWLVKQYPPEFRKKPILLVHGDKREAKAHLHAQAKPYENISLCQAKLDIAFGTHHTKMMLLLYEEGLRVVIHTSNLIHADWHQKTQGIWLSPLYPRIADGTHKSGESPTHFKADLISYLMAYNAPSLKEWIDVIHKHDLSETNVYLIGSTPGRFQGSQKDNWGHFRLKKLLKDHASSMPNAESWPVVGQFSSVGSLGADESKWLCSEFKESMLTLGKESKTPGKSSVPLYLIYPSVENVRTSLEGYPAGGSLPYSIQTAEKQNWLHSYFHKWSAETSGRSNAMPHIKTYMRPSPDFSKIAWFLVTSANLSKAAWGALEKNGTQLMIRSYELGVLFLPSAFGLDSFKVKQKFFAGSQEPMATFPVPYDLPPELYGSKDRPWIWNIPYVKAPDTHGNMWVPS
#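 Here, a 5' biotin and 3' phosphotyrosine-FITC DNA oligonucleotide reports Tdp1 activity: intact substrate bridges AlphaScreen beads, while cleavage leaves a 3' phosphate and drops signal. All incubations at room temperature.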
# Hits are given with their value; i = inactive; ? = inconclusive; nt = no result shown; ! = repeats disagree; [ ] = dose if it differs, or a comment. Unless noted, calls come from the whole dose curve; as a rule, active = well fitted curve in the direction sought with a large enough effect; inconclusive = small, poorly fitted or top-dose-only effect, or another doubt; inactive = no such curve, though single readings can be large; an effect the other way counts as inactive or inconclusive.
SMILES,TGFb SMAD3 inh,DT40 TDP1 CPT,HepG2 tox,IL1B secr inh,DT40 TDP1 no CPT,TDP1 block
COc1ccc2cc3c(N)nn(C(=O)c4ccc(F)cc4Cl)c3nc2c1,?,9.2µM,i,nt,8.2µM,i
CCOc1ccc(Cl)cc1-c1cc(C(=O)Nc2ccc(C(C)C)cc2)[nH]n1,i,?,i,i,16µM,nt
ON(CCc1ccccn1)Cc1ccccc1,i,i,i,i,i,nt
Cc1ncc(CO)c(/C=N/NC(=O)c2cc(Br)ccc2O)c1O,i,16µM,i,i,16µM,i
COC(=O)c1ccc(CSc2nc3c([nH]c4ccccc43)c(=O)n2-c2ccc(OC)cc2)o1,i,18µM,i,nt,18µM,i
O=C1C=C(C#Cc2ccc(Oc3ccccc3)cc2)C[C@@H](c2ccc(F)cc2)C1,?,16µM,i,-80,12µM,nt
O=C(Nc1ccc(N2CCOCC2)cc1)C1(c2ccc(Cl)cc2)CCC1,i,i,i,i,?,i
COC(=O)c1c[nH]c(=S)n1Cc1ccccc1,i,i,i,i,i,nt
CCCCNC(=S)NNC(=O)c1c(Cl)c(C)nn1C,i,23.1µM,i,i,16.4µM,i
COc1cccc(Nc2ncc3nc(-c4ccccc4)c(=O)n(Cc4cccs4)c3n2)c1,nt,i,nt,nt,i,nt
O=C(Nc1ccc([N+](=O)[O-])cc1O)Nc1ccccc1Br,nt,nt,nt,nt,nt,i
COc1ccc2nc(Nc3nc(CSc4nnc(C)s4)cc(=O)[nH]3)nc(C)c2c1,nt,nt,nt,nt,nt,i
CCN(CC)C(=O)COc1ccc2oc(C)c(C(=O)OC(C)C)c2c1,i,?,i,i,16µM,i
COc1ccc(C(c2sc3nc(C)nn3c2O)N2CCN(Cc3ccccc3)CC2)cc1OC (configuration not stated),i,i,i,i,i,i
COc1ccc(CCNC(=O)c2ccc3c(c2)c(C)c(C)n3Cc2ccc(F)cc2)c(OC)c1OC,i,18µM,i,nt,23µM,i
CN(C)S(=O)(=O)N(CC(=O)Nc1ccc(F)c(F)c1)c1ccccc1,i,i,i,i,i,i
Cc1ccccc1Nc1nc(N)nc(CSc2nc3ccccc3c(=O)n2CCCO)n1,i,?,i,i,18.4µM,i
O=C(c1ccoc1)N1CCC2(CCCN(Cc3ccc(F)c(F)c3)C2)C1 (configuration not stated),i,?,i,i,i,i
COc1ccc(NC(=O)CCNC(=O)c2ccc([N+](=O)[O-])cc2)cc1S(=O)(=O)N1CCOCC1,i,i,i,i,i,i
CCOc1cc(C(=S)N2CCCCC2)ccc1OS(=O)(=O)c1ccc(Br)cc1,i,21µM,i,i,18µM,i
Cc1ccc(-n2nc3c(=O)n(CCCC(=O)NCc4cccc(Cl)c4)nc(C)c3c2C)cc1,i,23.1µM,i,i,?,i
COc1ccccc1N1CCN(C(c2ccccc2)c2nnnn2CCc2ccccc2)CC1 (configuration not stated),i,18.4µM,i,i,18.4µM,i
CC(C)c1ccccc1Oc1c(C(F)(F)F)oc2c(CN3CCN(C)CC3)c(O)ccc2c1=O,i,i,i,nt,i,nt
COc1ccc(S(=O)(=O)N(C)C[C@H]2Oc3ncc(-c4ccncc4)cc3C(=O)N([C@@H](C)CO)C[C@@H]2C)cc1,i,i,i,?,?,nt
CCN(c1ccc(NC(=O)CSCc2c(C)noc2C)cc1)C(C)C,i,?,i,i,i,i
SMILES,TGFb SMAD3 inh,DT40 TDP1 CPT,HepG2 tox,IL1B secr inh,DT40 TDP1 no CPT,TDP1 block
COC(=O)c1scc(-c2ccccc2)c1S(=O)(=O)Nc1ccc(C)c(Cl)c1,?,?,i,nt,?,i
Cc1ccccc1NC(=O)c1c(NC(=O)Cc2ccccc2)sc2c1CCC2,i,?,i,nt,?,i[12.3 µM]
CS(=O)(=O)N(CCc1ccccc1)CC(=O)N1CCN(c2ccc(F)cc2)CC1,?,?,i,i,23µM,i
COc1ccc2c(c1)c(=O)c(C(=O)c1ccc(F)cc1)cn2CC(=O)Nc1ccc2c(c1)OCO2,i,i,i,nt,?,i
COCCNCc1ccc(Cl)cc1Cl,i,i,i,i,i,i
CN(C)CCNc1nc(-c2ccccc2CO)c2sccc2n1,i,i,i,i,i,nt
CCOC(=O)c1scc(-c2ccc(C)cc2)c1S(=O)(=O)Nc1cccc(CC)c1,i,12µM,i,nt,13µM,i
O=C(Nc1cccc(Nc2ccccc2)c1)c1cnn2c1NC(=C1CC1)C=C2C(F)F,i,4.47µM,i,nt,14.1µM,nt
COc1ccc(NC(=O)c2ccc3oc(=O)c(S(=O)(=O)c4ccc(F)cc4)cc3c2)cc1OC,11.2µM,i,i,nt,i,i
CC1CC=CC2C1C(=O)N(Cc1ccccc1)C2c1cccc([N+](=O)[O-])c1 (configuration not stated),?,nt,i,nt,nt,i
CCC(Cc1ccccc1)NC(=O)c1ccc2nc(N3CCOCC3)sc2c1 (configuration not stated),i,14.6µM,i,i,13µM,nt
CC(C)CCn1c(Sc2nc3ccccc3o2)nc2c1c(=O)[nH]c(=O)n2C,?,18µM,i,-105,16µM,i
COc1ccc(CCNC(=O)c2ccc3c(c2)N(Cc2ccc(Cl)cc2)C(=O)c2ccccc2S3)cc1OC,?,?,i,nt,16µM,i
O=C(Nc1ccccc1)c1nc(S(=O)(=O)Cc2ccccc2F)ncc1Cl,3.2µM,1.1µM,7.1µM,nt,1.1µM,nt
CC1(C)Cc2c(sc(NC(=O)C(=O)N3CCCCC3)c2C(=O)O)CO1,i,i,i,i,i,i
C=CCN(CC=C)S(=O)(=O)c1ccc(C(=O)Nc2nnc(COC)o2)cc1,i,?,i,i,16.4µM,i
CCOc1ccccc1CNC(=O)c1nc(-c2ccc(Cl)cc2)n2c1CCCCC2,?,23µM,i,nt,?,i
Cc1ccc2ccc3cccc4ccc1c2c34,i,i,i,i,i,56.2µM
